In PubChem BioAssay one finds z-score and composite z-score data, which are given here for 13 compounds.

Assay [1] is described as follows: optical density shifts of acrAB sulA E. coli – strain DRC41, OD650, 48 h, E. coli filamentation inducer project, primary screen (AID 1152).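 Also: E. coli MC1000 strain DRC41 lacking acrAB efflux pump and sulA.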 Conditions: higher = more signal, called active from +8 up or from −8 down.
Assay [2] in a line: probe aLefty1 binding on compound microarray – biochemical, small-molecule microarray, 635/667 nm fluorescence, primary screen (AID 1153).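 Also: score merges spot fluorescence with signal-to-noise ratio from the scanned slide images.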 Conditions: higher = more signal.
A short description of assay [3]: plasmodial surface anion channel blockers, osmotic lysis – cell-based, P. falciparum Indochina, OD700, 1 h, primary screen (AID 1154). Particulars: P. falciparum Indochina infected RBC osmotic lysis, higher = more signal, called active from +8 up or from −8 down.
Assay [4] is described as follows: plasmodial surface anion channel blockers, osmotic lysis – cell-based, P. falciparum Indochina, OD700, 2 h, primary screen (AID 1155).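 Also: lysis reports solute entry through the parasite surface anion channel PSAC.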 Particulars: P. falciparum Indochina infected erythrocytes, higher = more signal, called active from +8 up or from −8 down.
Assay [5] is described as follows: changes in parasitized red cell lysis, either direction – P. falciparum Indochina, OD700, 3 h, PSAC antagonist project, primary screen (AID 1156). Conditions: P. falciparum-infected erythrocytes, osmotic lysis, higher = more signal, called active from +8 up or from −8 down.
Assay [6] is described as follows: plasmodial surface anion channel blockers, osmotic lysis – cell-based, P. falciparum Indochina, OD700, 18 h, primary screen (AID 1157). Particulars: P. falciparum Indochina infected erythrocytes, osmotic lysis OD700, 18 h; higher = more signal, called active from +8 up or from −8 down.
Assay [7] can be described thus: S6 kinase pathway phospho-S6 level changes – cell-based, A549, cytoblot, luminescence, serum-stimulated, primary screen (AID 1158).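 Also: serum-stimulated A549 lung adenocarcinoma cells; signal is phosphorylated S6 detected by cytoblot immunostaining with HRP secondary.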 Particulars: 5 h, higher = more signal.
In assay [8] the target is NADPH oxidase 2 (Homo sapiens) (UniProt P04839). The assay can be described thus: compounds shifting NOX2 Amplex Red fluorescence – cell-based, HEK293-NOX2, PMA-stimulated, NOX inhibitor project, primary screen (AID 1159). Also: test concentration not given here. Particulars: 45 min, higher = more signal, called active from +8 up or from −8 down.
Assay [9] has as its target NADPH oxidase 4 (Homo sapiens) (UniProt Q9NPH5). Put plainly: compounds shifting NOX4 Amplex Red fluorescence – cell-based, HEK293-NOX4, tetracycline-induced, NOX inhibitor project, primary screen (AID 1160). Particulars: HEK293-NOX4, Amplex Red H2O2 fluorescence, 45 min; higher = more signal, called active from +8 up or from −8 down.
In assay [10] the target is NADPH oxidase 5 (Homo sapiens) (UniProt Q96PH1). Put plainly: compounds shifting NOX5 Amplex Red fluorescence – cell-based, HEK293-NOX5, NOX inhibitor project, primary screen (AID 1161). Conditions: HEK293-NOX5, ionomycin, 45 min, higher = more signal.

The source made the active and inactive calls.

Sequence of NADPH oxidase 4 (Homo sapiens) (Q9NPH5 whole entry, looked up): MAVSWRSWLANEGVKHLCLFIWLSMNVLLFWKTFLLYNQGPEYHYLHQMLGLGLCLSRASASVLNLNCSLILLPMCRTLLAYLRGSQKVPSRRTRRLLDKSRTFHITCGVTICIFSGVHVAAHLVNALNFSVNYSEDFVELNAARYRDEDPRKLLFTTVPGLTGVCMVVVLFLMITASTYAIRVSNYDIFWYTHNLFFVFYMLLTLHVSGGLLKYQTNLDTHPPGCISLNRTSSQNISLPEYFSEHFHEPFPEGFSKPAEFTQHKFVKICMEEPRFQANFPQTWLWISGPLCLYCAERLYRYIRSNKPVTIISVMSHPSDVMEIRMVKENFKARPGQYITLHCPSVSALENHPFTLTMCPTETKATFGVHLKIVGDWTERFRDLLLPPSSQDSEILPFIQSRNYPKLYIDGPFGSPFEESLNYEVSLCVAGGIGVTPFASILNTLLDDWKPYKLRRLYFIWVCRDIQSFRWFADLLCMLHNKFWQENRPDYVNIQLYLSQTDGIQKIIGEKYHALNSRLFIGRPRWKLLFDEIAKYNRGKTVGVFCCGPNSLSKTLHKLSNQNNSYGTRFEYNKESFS
Sequence of NADPH oxidase 5 (Homo sapiens) (Q96PH1 whole entry, looked up): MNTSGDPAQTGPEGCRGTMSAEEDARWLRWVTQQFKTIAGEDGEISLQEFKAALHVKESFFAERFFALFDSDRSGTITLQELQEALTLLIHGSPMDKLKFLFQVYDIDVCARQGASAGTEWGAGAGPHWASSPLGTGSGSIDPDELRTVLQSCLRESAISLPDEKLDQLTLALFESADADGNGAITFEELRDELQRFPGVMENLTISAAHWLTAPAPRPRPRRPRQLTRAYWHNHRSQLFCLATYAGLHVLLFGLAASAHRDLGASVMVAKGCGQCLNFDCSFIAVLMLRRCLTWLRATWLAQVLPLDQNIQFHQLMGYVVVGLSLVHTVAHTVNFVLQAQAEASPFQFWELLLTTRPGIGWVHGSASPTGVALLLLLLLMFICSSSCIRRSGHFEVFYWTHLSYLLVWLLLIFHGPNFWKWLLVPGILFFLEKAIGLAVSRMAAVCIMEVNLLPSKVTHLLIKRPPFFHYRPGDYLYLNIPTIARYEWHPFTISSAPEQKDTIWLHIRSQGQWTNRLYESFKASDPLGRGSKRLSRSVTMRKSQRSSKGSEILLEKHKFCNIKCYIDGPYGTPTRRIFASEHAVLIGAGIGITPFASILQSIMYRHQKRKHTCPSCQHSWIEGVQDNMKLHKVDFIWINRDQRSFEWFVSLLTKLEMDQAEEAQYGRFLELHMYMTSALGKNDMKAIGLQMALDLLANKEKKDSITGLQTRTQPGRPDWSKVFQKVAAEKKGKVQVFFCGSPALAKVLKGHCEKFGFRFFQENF
Sequence of NADPH oxidase 2 (Homo sapiens) (P04839 whole entry, looked up): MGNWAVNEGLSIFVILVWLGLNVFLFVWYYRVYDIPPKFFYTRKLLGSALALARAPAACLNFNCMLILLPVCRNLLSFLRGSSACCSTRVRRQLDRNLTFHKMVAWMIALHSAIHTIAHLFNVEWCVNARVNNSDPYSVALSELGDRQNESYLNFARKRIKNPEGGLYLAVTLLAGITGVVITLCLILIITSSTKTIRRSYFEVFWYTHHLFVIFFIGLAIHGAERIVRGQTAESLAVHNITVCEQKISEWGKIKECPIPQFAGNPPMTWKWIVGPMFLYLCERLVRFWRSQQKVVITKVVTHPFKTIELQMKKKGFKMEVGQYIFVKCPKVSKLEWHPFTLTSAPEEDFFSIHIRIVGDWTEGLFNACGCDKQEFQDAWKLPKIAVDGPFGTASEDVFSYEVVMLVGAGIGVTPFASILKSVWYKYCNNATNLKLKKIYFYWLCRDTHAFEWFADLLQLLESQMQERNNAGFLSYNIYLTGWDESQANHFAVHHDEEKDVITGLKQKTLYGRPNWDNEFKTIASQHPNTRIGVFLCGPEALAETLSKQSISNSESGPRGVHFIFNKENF

Regarding `COc1ccc(C#Cc2ccc3c(c2)[C@]2(C(=O)N3)[C@H](c3ccccc3OCCO)N3[C@H](c4ccccc4)[C@H](c4ccccc4)OC(=O)[C@H]3[C@@H]2C(=O)O)cc1`, the z-score is -0.181 (inactive) in assay [1]; 0.123 (inactive) in [3]; 0.267 (inactive) in assay [4]; -5.14 (inactive) in assay [5]; -0.867 (inactive) in [6]; 0.25 in assay [7]. The z-score in [8] was 0.441 (inactive); in assay [9] it was -1.36 (inactive); in assay [10], -0.669. In assay [2], this compound returned a composite z-score of 1.27.
`[N-]=[N+]=Nc1ccccc1C[C@]1(C(N)=O)N=C(c2ccc(OCCCO)cc2)O[C@H]1c1ccccc1`: the z-score in assay [1] is -0.444 (inactive); in assay [3] it was 19.8 (active); in [4] it was 3.47 (inactive); in assay [5] it was 1.84 (inactive); in [6], 0.936 (inactive); in assay [7], 0.176. For the same compound, the z-score in assay [8] is 0.631 (inactive); in assay [9] it was 0.247 (inactive); in assay [10], -1.32. Further, in [2], the composite z-score was 0.228.
For the compound `CC1CC/C=C\[C@H]2OC34C=CCN(c5ccc(Cl)cc5)C(=O)[C@H]3N(CCO)C(=O)[C@]4(C)C2C(=O)O1` (stereo not given in full), the z-score in [1] is -0.209 (inactive); in [3], 2.73 (inactive); in [4] it was 0.402 (inactive); in [5], 0.0852 (inactive); in assay [6] it was 0.382 (inactive); in assay [7] it was 1.13. In addition, the z-score is 1.66 (inactive) in assay [8], 0.741 (inactive) in [9] and 3.16 in [10]. In assay [2], this compound displayed a composite z-score of -0.485.
For the compound `O=C1OCCC=C[C@H]2OC34C=CCN(CCN5CCOCC5)C(=O)[C@H]3N(CCCCCCO)C(=O)[C@@H]4C12` (stereo not given in full), the z-score is 0.36 (inactive) in assay [1]; 0.683 (inactive) in [3]; 0.539 (inactive) in assay [4]; 0.835 (inactive) in assay [5]; 0.353 (inactive) in assay [6]; -0.156 in [7]. Moreover, the figures for the z-score in assay [8], in [9] and in assay [10] were 0.658 (inactive), -0.289 (inactive) and 1.67, respectively. The compound further had a composite z-score in [2] of -0.286.
As for `COC(=O)c1c(CC[C@@H](CO)NC(=O)N[C@@H](C)Cn2cc(C3(O)CCCCC3)nn2)oc(C(C)=O)c1C(=O)OC`, the z-score is -0.244 (inactive) in [1]; 5.47 (inactive) in assay [3]; -0.319 (inactive) in [4]; 1.01 (inactive) in assay [5]; -1.01 (inactive) in [6]; 0.813 in assay [7]. For the same compound, the z-score is -6.12 (inactive) in [8], -2.61 (inactive) in [9] and -2.88 in assay [10]. In assay [2], this compound yielded a composite z-score of -0.0984.
As to `COCC(=C=CC[C@@H](O)c1ccccc1OCCO)C[C@@H](O)c1cc(Cl)cc(Cl)c1O`, the z-score in assay [1] is -0.397 (inactive); in assay [3], 20.5 (active); in [4], 4.9 (inactive); in assay [5], 0.392 (inactive); in assay [6] it was 0.945 (inactive); in assay [7] it was 0.35. In addition, the z-score in assay [8] was -0.19 (inactive); in assay [9] it was -0.894 (inactive); in assay [10] it was -2.07. The compound also came in with a composite z-score in [2] of 0.086.
For the compound `C=CCNC(=O)[C@@H]1[C@H]2C(=O)O[C@H](c3ccccc3)[C@H](c3ccccc3)N2[C@H](c2ccc(OCCO)cc2)[C@@]12C(=O)Nc1ccc(C#CCCO)cc12`, the z-score in [1] was -0.41 (inactive); in assay [3], 7.17 (inactive); in assay [4] it was 2.11 (inactive); in [5], 1.14 (inactive); in [6], 0.812 (inactive); in assay [7], -0.344. The z-score in [8] was 1.67 (inactive); in assay [9], 0.442 (inactive); in assay [10], 0.688. In assay [2], this compound showed a composite z-score of 0.656.
As to `CN1C(=O)C2C=CC(C(O)c3ccccc3)N(Nc3ccccc3)C2C1=O` (stereo not given), the z-score in assay [1] was -1.78 (inactive); in assay [3], 0.0961 (inactive); in assay [4] it was 1.31 (inactive); in assay [5], 0.595 (inactive); in assay [6], 0.974 (inactive); in assay [7], -1.1. The z-score was -1.67 (inactive) in assay [8], -3.82 (inactive) in [9] and -3.23 in assay [10]. The same compound displayed a composite z-score in [2] of 0.242.
Regarding `CN1C(=O)C2C=CC(C(O)c3cccs3)N(Nc3ccccc3)C2C1=O` (stereo not given), the z-score in assay [1] was -1.6 (inactive); in assay [3] it was -0.203 (inactive); in assay [4], 0.65 (inactive); in assay [5], -0.109 (inactive); in assay [6] it was 0.731 (inactive); in assay [7], -1.19. The values for the z-score in assay [8], in [9] and in assay [10] were -2 (inactive), -4.89 (inactive) and -3.11, respectively. In assay [2], the composite z-score stood at 0.206.
Turning to `COC(=O)c1c(CC[C@@H](CO)NC(=O)N2CCC[C@H]2Cn2cc(-c3ccccn3)nn2)oc(C(C)=O)c1C(=O)OC`, the z-score in assay [1] is 1.04 (inactive); in assay [3] it was 1.58 (inactive); in assay [4], -0.448 (inactive); in [5] it was -0.315 (inactive); in assay [6], -0.741 (inactive); in assay [7] it was 0.882. The z-score in assay [8] was -2.6 (inactive); in assay [9], -1.44 (inactive); in assay [10], -1.84. Also, the composite z-score in assay [2] was -0.101.
Take `COCCOC(=O)N1C(=O)[C@@]2(c3cc(C#CCNC(N)=O)ccc31)[C@H](C(=O)NC[C@H](O)c1ccccc1)[C@H]1C(=O)O[C@H](c3ccccc3)[C@H](c3ccccc3)N1[C@@H]2c1ccccc1OCCO`: the z-score in assay [1] was -0.119 (inactive); in [3], 2.05 (inactive); in [4], 0.35 (inactive); in [5], 0.927 (inactive); in assay [6], 0.317 (inactive); in assay [7] it was 0.239. The z-score in [8] is 1.91 (inactive); in assay [9], 1.63 (inactive); in assay [10] it was -0.63. For the same compound, the composite z-score in assay [2] amounted to 1.28.
In the case of `C=CC[C@]1(C(=O)NCCCOC)N=C(c2ccc(OCCCO)cc2)O[C@H]1c1ccccc1N=[N+]=[N-]`, the z-score in [1] is 0.239 (inactive); in assay [3] it was 33.6 (active); in assay [4], 32.2 (active); in assay [5], 3.35 (inactive); in [6], 8.48 (active); in assay [7], -0.403. The z-score was -1.06 (inactive) in assay [8], 1.33 (inactive) in assay [9] and -0.678 in [10]. The compound further yielded a composite z-score in [2] of 0.479.
Take `C=CC[C@@]1(C(=O)NCc2ccccc2)N=C(c2ccc(OCCCO)cc2)O[C@@H]1c1ccccc1N=[N+]=[N-]`: the z-score in [1] is -0.304 (inactive); in assay [3], 33.3 (active); in assay [4], 31.1 (active); in assay [5], 3.73 (inactive); in [6], 8.16 (active); in [7] it was -0.126. Also, the z-score in assay [8] is -1.88 (inactive); in assay [9], 1.29 (inactive); in assay [10] it was -0.965. In [2], this compound showed a composite z-score of 0.869.
